Values joined by “and” are separate entries in the source; they are usually repeats but may differ in a detail not shown here. Identical values can stand only once. This is part of a sample that, as a whole, favours compounds with a hit. Of some 83,000 tested, about 20% had one in any assay.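 Note: values are percent growth. 100 is the growth of untreated cells, values between 100 and 0 indicate rising inhibition; between -100 and 0 indicates cell death.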 Unmarked numbers belong to inactive results. Active and inactive are the calls of the source. Rule for the calls: active = growth percent below 10; inactive = the rest.

For this assay, the system named is MDA-MB-468 breast. As to the kind of experiment: NCI-60 one-dose screen, 48 h (100 = growth as untreated, 0 = no growth, -100 = all killed). The following applies: 10 µM unless noted.
Regarding `CC1(C)OC(=O)C(=Cc2ccc(C#N)cc2)C(=O)O1`, the growth was 91.7% and 96.1%.
Regarding `CCCCCCN1C(=O)/C(=c2\sc3n(c2=O)C2C(NN=3)N(CC)C(=O)N2CC)c2ccccc21` (centres undefined), the growth was -10.2% (active).
As for `COc1ccc(-c2cc(-c3cccc(Cl)c3)c(C#N)c(=O)[nH]2)c(OC)c1`, the growth was 113%.
For `O=C(CSc1cc[n+](CCCCO)c2ccccc12)n1ccc2ccccc21`, the growth is 108%.
With `COC(=O)[C@H](CSC)N(C)C(=O)[C@@H]1CSSC[C@@H](NC(=O)c2nc3ccccc3cc2O)C(=O)NCC(=O)N1C`, the growth is 61.3%.
With `COc1ccc2c(c1)c(-c1nc(-c3cn(C)c4ncccc34)cs1)cn2CCCN1CCCCC1`, the growth is 70.9%.
Under `Clc1ccc(/C=N/Nc2nc3ccccc3s2)c(Cl)c1` stands 89.3%.
As for `CC(=O)Nc1cc2c3c(cccc3c1)-c1ccccc1-2`, the growth was 108%.
Consider `Nc1nc(N)c2cc(Sc3ccc(Cl)cc3)ccc2n1`, for which the growth was 18.7%.
With `O=c1nc2c(-c3nc4ccccc4s3)n[nH]n2c2sc3c(c12)CCCC3`, the growth is 120%.
In the case of `COc1cc2nc(SCc3cc(OC)c(OC)c(OC)c3)n(-c3ccccc3OC)c(=O)c2cc1OC` it was 97.9%; in that of `COc1ccc(-n2c(=O)n(-c3ccc(-c4nc5ccc(F)cc5s4)cc3)c(=O)c3cccnc32)cc1`, 121%.
Under `S=c1[nH]nc(Cc2ccccc2)c(=S)[nH]1` stands 94.7%; under `O=C(/C=C/CN1CCCCC1)Nc1cc2c(Nc3ccc(F)c(Cl)c3F)ncnc2cc1OCCOC(F)F`, -48.7% (active).

The values are drawn from PubChem BioAssay (NCI).
